Screens (PubChem)
Many of the other results were omitted from the sample, so hits are more common in it than they were.
miR-122 inh – miR-122 suppressors via Renilla sensor increase, primary screen, cell-based, Huh7 psiCHECK-miR122, Renilla luciferase, single point | 48 h | activation, % at 12.5 µM | actives 0.14% (n = 340,000) | AID 623901, 2012;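 active = mean activation of 30% or more, with every replicate also reaching 30%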;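 also: 0% = median of neutral control wells and 100% = median of positive control wells; higher luciferase signal means stronger suppression of miR-122 activity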
Numbers without * were called inactive.

`C[C@H](CO)N1C[C@H](C)[C@@H](CN(C)C(=O)C2CCOCC2)Oc2cc(C#Cc3ccncc3)ccc2S1(=O)=O` gave miR-122 inh 34*.
Screening C[C@@H]1CN([C@@H](C)CO)C(=O)c2cc(/C=C/c3ccccc3)cnc2O[C@H]1CN(C)Cc1ccccc1F returned miR-122 inh -19.
Screening COCC#Cc1ccc2c(c1)O[C@@H](CN(C)C(=O)COC)[C@@H](C)CN([C@@H](C)CO)S2(=O)=O returned miR-122 inh 0.
`C[C@@H]1CN([C@H](C)CO)S(=O)(=O)c2ccc(-c3cccnc3)cc2O[C@H]1CN(C)Cc1ccccn1` gave miR-122 inh 4.
COc1cccc(-c2cnc3c(c2)C(=O)N([C@@H](C)CO)C[C@@H](C)[C@@H](CN(C)C(=O)Nc2ccccc2F)O3)c1 was read as miR-122 inh 1.
Screening C[C@H](CO)N1C[C@H](C)[C@@H](CN(C)C(=O)Nc2ccccc2F)Oc2ncc(-c3cccc(F)c3)cc2C1=O returned miR-122 inh -13.
Cc1c(NC(=O)/C=C/c2cn(-c3ccccc3)nc2-c2ccccc2)c(=O)n(-c2ccccc2)n1C was read as miR-122 inh 37*.
Screening C[C@H]1CN([C@@H](C)CO)S(=O)(=O)c2ccc(C#Cc3ccccn3)cc2O[C@@H]1CN(C)Cc1ccc(F)cc1 returned miR-122 inh -7.
`C[C@@H]1CN([C@@H](C)CO)C(=O)c2cc(C#C[C@@H](C)O)cnc2O[C@H]1CN(C)Cc1cncnc1` gave miR-122 inh 7.
`CN1C(=O)c2cc(NS(=O)(=O)c3ccc(Cl)cc3)ccc2OC[C@@H]2O[C@H](CC(=O)N3CCc4ccccc4C3)CC[C@H]21` gave miR-122 inh 33*.
`C[C@@H]1CN([C@H](C)CO)C(=O)c2cc(C#CC3(O)CCCC3)cnc2O[C@H]1CN(C)Cc1cncnc1` gave miR-122 inh 3.
Screening COCC#Cc1cnc2c(c1)C(=O)N([C@H](C)CO)C[C@H](C)[C@@H](CN(C)C(=O)Nc1ccc(OC)cc1)O2 returned miR-122 inh 2.
Screening CO[C@@H]1CN(C)C(=O)c2cc(NC(=O)c3ccc(F)cc3)ccc2OC[C@@H](C)N(C)C[C@@H]1C returned miR-122 inh -1.
Cc1ccc(-c2cnc3c(c2)C(=O)N([C@H](C)CO)C[C@@H](C)[C@@H](CN(C)C(=O)Cc2cccnc2)O3)cc1 was read as miR-122 inh 1.
`CCc1nc2sc(C)c(C)c2c(=O)n1CCO` gave miR-122 inh 35*.
For C[C@H]1CN([C@@H](C)CO)S(=O)(=O)c2ccc(C#Cc3ccccc3)cc2O[C@@H]1CN(C)C(=O)Nc1ccccc1 the results were miR-122 inh -29.
C[C@@H]1CN([C@@H](C)CO)C(=O)c2cc(/C=C/c3ccccc3)cnc2O[C@@H]1CN(C)Cc1cccc(C(=O)O)c1 was read as miR-122 inh 3.
`C[C@@H]1CN([C@@H](C)CO)C(=O)c2cc(-c3ccc(C(=O)N(C)C)cc3)cnc2O[C@H]1CN(C)C(=O)c1cccnc1` gave miR-122 inh -1.
Screening COCC#Cc1cnc2c(c1)C(=O)N([C@H](C)CO)C[C@H](C)[C@H](CN(C)S(=O)(=O)c1cccc(OC)c1)O2 returned miR-122 inh 7.
CC(=O)N(C)C[C@H]1Oc2cc(/C=C/c3ccccc3)ccc2S(=O)(=O)N([C@@H](C)CO)C[C@H]1C was read as miR-122 inh 34*.
`CO[C@H]1CN(C)C(=O)c2ccc(NC(=O)NC(C)C)cc2OC[C@@H](C)NC[C@H]1C` gave miR-122 inh -13.
For CCCC(=O)Nc1ccc2c(c1)C(=O)N(C)C[C@H](OC)[C@@H](C)CN[C@@H](C)CO2 the results were miR-122 inh 4.
COC(=O)C[C@H]1CC[C@@H]2[C@@H](COc3ccc(NC(=O)c4cnccn4)cc3C(=O)N2C)O1 was read as miR-122 inh 37*.
Screening CCC(=O)Nc1ccc2c(c1)OC[C@H](C)N(C(=O)c1ccccn1)C[C@H](C)[C@@H](OC)CN(C)C2=O returned miR-122 inh -1.
For C[C@H]1CN([C@@H](C)CO)C(=O)c2cc(Br)cnc2O[C@@H]1CN(C)C(=O)c1cccnc1 the results were miR-122 inh -1.
For CCC(=O)N(C)C[C@H]1Oc2cc(-c3cccc(C#N)c3)ccc2S(=O)(=O)N([C@@H](C)CO)C[C@H]1C the results were miR-122 inh 1.
`COc1ccc(-c2cnc3c(c2)C(=O)N([C@H](C)CO)C[C@@H](C)[C@H](CN(C)C(=O)C2CCOCC2)O3)cc1` gave miR-122 inh -1.
